Smad3 inh: Smad3/FoxH1 peptide binding inhibitors, primary screen, biochemical, TR-FRET; Mothers against decapentaplegic homolog 3 (Homo sapiens), P84022; TR-FRET Smad3/Dy647-FoxH1 peptide binding, europium anti-His; inhibition, % at 25 µM; actives 0.29% (n = 88,000);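 active means compounds that reduce the energy-transfer binding signal between the protein and its labelled peptide by more than half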
ERa SRC1 inh: ERα–SRC-1 coactivator interaction inhibitors, primary screen, biochemical, TR-FRET, ERα LBD, estradiol-bound; inhibition, % at 25.6 µM; Estrogen receptor (Homo sapiens), P03372; actives 1.7% (n = 86,000); TR-FRET ER-alpha LBD / SRC-1 peptide; AID 629, 2007; in the data active means inhibition above about 50%
ERa SRC1 pot: enhancers of ERα–SRC-1 coactivator binding, primary screen, biochemical, TR-FRET, ERα LBD, low estradiol. actives 1.3% (n = 86,000). coactivator binding (% of control), % at 25.6 µM. TR-FRET ERalpha-LBD/SRC-Cy5 coactivator binding, 2 h; 100 = basal binding, no effect. Estrogen receptor (Homo sapiens), P03372; in the data active means activity above about 200%;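 further: binding measured in presence of low estradiol as agonist stimulus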
ERb SRC1 inh: inhibitors of ERβ-SRC1 coactivator interaction, primary screen, biochemical, TR-FRET, ERβ LBD, SRC-1 peptide | TR-FRET ER-beta LBD / SRC1-Cy5 peptide binding; receptor agonist-loaded with 1 µM estradiol | inhibition, % at 25.6 µM | AID 633, 2007 | Estrogen receptor beta (Homo sapiens), Q92731 | actives 1.3% (n = 86,000);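 active means compounds whose percent inhibition of the receptor-coactivator binding signal exceeds about 50% in the single-dose screen, limit read from the data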
Target sequence (Q92731 whole entry, looked up, the tested form may be a part): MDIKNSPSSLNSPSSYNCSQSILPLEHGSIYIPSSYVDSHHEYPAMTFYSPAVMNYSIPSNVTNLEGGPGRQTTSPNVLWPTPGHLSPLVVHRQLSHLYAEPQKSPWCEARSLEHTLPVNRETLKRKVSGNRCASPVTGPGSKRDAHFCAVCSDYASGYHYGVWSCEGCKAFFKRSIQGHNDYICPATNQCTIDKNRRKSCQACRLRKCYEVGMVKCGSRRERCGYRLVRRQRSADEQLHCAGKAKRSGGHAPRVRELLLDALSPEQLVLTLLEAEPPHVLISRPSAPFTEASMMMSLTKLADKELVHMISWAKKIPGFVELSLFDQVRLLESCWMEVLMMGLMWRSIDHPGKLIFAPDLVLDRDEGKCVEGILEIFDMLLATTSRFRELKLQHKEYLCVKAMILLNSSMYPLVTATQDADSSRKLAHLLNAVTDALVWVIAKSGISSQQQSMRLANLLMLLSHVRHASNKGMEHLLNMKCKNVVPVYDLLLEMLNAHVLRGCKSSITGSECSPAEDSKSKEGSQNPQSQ
Calb biofilm kill: clotrimazole potentiators killing Candida biofilms, primary screen, with clotrimazole, Alamar Blue; C. albicans biofilm + clotrimazole; actives 0.14% (n = 85,000); inhibition, % at 6 µM;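 active means inhibition above 20%; inactive means inhibition below 20%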;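 further: preformed 24 hr biofilms exposed to compound for 48 hr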
HePTP inh: inhibitors of human HePTP phosphatase, primary screen, biochemical, absorbance, leukemia target; recombinant HePTP phosphatase activity, OD absorbance; inhibition, % at 20 µM; Tyrosine-protein phosphatase non-receptor type 7 (Homo sapiens), P35236; actives 0.64% (n = 110,000); in the data active means inhibition above about 50%
Hits are given with their value; . = inactive; / = not tested or not shown; [ ] = dose if it differs, or a comment. Shown are actives, neighbours in structure and some others; about 2.9% of the full set was active somewhere.

SMILES | Smad3 inh | ERa SRC1 inh | ERa SRC1 pot | ERb SRC1 inh | Calb biofilm kill | HePTP inh
O=C(Nc1ccc(Oc2ccccc2)cc1)c1cccs1 | / | / | / | / | / | .
Cc1ccccc1CNc1nc(N)n(-c2ccccc2)n1 | . | . | . | . | 20 | .
C=CCN1C(=O)/C(=C\c2ccc(-c3cc([N+](=O)[O-])ccc3C)o2)C(=O)NC1=S | / | / | / | / | / | 102
Cc1ccc(N2CC(C(N)=O)CC2=O)cc1 (stereo not drawn) | 51 | . | . | . | . | .
COc1cc(NC(=O)C(C)Oc2ccccc2)c(Cl)cc1NC(=O)c1ccccc1 (stereo not drawn) | / | / | / | / | / | .
Cc1csc2ncc(C(=O)Nc3ccc4c(c3)OCCO4)c(=O)n12 | . | . | . | . | . | .
O=C1N=C(N2CCCCCC2)S/C1=C\c1ccccc1Cl | / | / | / | / | / | .
COc1ccc2nc(NC(=O)Cc3cccs3)sc2c1 | . | . | . | . | . | /
Cn1c(=O)c2c(nc(CN3CCN(Cc4ccccc4)CC3)n2Cc2ccc(Cl)cc2)n(C)c1=O | . | . | . | . | . | .
O=C(NC1CCN(Cc2ccccc2)CC1)C1CCN(c2nnc(-n3cccc3)s2)CC1 | . | 54[fluorescence artefact?] | . | . | . | .
COc1ccc(-c2c(C#N)c(C)nc3c2C(=O)c2ccccc2-3)cc1 | . | . | 373 | . | . | /
COc1cc(OC)cc(-c2nc(-c3cc4cc(C)ccc4nc3OC)no2)c1 | . | . | . | . | . | .
O=C(O)CCCCCN1C(=O)C(=O)/C(=C(/O)c2ccc(Cl)cc2)C1c1cccc([N+](=O)[O-])c1 (stereo not drawn) | / | / | / | / | / | .
O=C(/C=C/c1ccco1)Nc1cc(Cl)ccc1Cl | / | / | / | / | / | 55
COC(=O)c1c(NC(=O)/C=C/C(=O)O)sc2c1CCC(C(C)(C)C)C2 (stereo not drawn) | / | / | / | / | / | .
CCOc1ccc(C(=O)Nc2cccc(S(N)(=O)=O)c2)cc1Br | / | / | / | / | / | 103
CC1=NN(C(=O)c2ccncc2)C(O)(C(F)(F)F)C1 (stereo not drawn) | / | / | / | / | / | .
CC(C)c1ccc(-c2nn(-c3ccccc3)cc2-c2nnc(N)o2)cc1 | / | / | / | / | / | .
Cc1ccc(C2=C(Cl)C(=O)C(c3ccc(C)cc3)=C(Cl)C2=O)cc1 | 52 | / | / | / | / | /
COC(=O)c1oc2nc(C)cc(C)c2c1N | . | 57[fluorescence artefact?] | . | . | . | .
O=C(NC(=S)Nc1cc([N+](=O)[O-])cc(Cl)c1O)c1cccnc1 | / | / | / | / | / | 103
N#Cc1ccccc1S(=O)(=O)N1CCN(c2ccc(S(=O)(=O)N3CCOCC3)cn2)CC1 | . | . | . | . | . | .
COc1nc2cc(C)ccc2cc1-c1noc(-c2cccnc2)n1 | . | 50[fluorescence artefact?] | . | . | . | .
Cc1sc(NC(=O)CSc2nnc3scc(-c4ccccc4)n23)c(C#N)c1C | . | . | 224[fluorescence artefact?] | . | . | .
CN1C(=O)C(=Cc2ccccc2OC(=O)c2ccccc2)C(=O)N(C)C1=O | / | / | / | / | / | .
SMILES | Smad3 inh | ERa SRC1 inh | ERa SRC1 pot | ERb SRC1 inh | Calb biofilm kill | HePTP inh
CCOC(=O)c1c(N)sn(-c2ccccc2)c1=S | . | . | 590[fluorescence artefact?] | . | . | .
O=C(CSc1nnc(-c2cccnc2)n1-c1ccccc1)Nc1ccc2c(c1)OCO2 | . | . | . | 57 | . | .
O=C1NN(c2ccccc2)C(=O)/C1=C/c1ccc(Br)o1 | / | / | / | / | / | 102
CCOC(=O)c1ccccc1N/C=C/C(=O)c1ccc(OC)cc1 | / | / | / | / | / | .
Brc1ccc2c(c1)c1nc3ccccc3nc1n2CCN1CCOCC1 | . | 56[fluorescence artefact?] | . | . | . | .
COc1ccc(NC(=O)CSc2nc3c(cc2C#N)CN(C)CC3)cc1 | . | 93[fluorescence artefact?] | . | 56 | . | .
CCn1c(SCC(=O)Nc2sc(C)c(C)c2C#N)nnc1C(C)C | . | . | . | . | . | .
COc1ccc(-n2nc(C(=O)NCc3ccco3)c3ccccc3c2=O)cc1 | . | . | . | . | . | /
CCCN(CCC)CN1C(=O)S/C(=C/c2ccc(C)cc2)C1=O | / | / | / | / | / | .
COC(=O)c1[nH]c2ccc(C)cc2c1NC(=O)CN1CCCCC1C (stereo not drawn) | / | / | / | / | / | .
COc1ccc(OCCCC(=O)NCC(C)C)cc1 | . | . | . | . | 64 | /
O=c1[nH]c2ccc(Cl)cc2c(-c2ccccc2)c1CN1CCOCC1 | . | . | . | . | . | .
O=C(Nc1cccc(C(F)(F)F)c1)c1cc2ncc(Br)cn2n1 | . | . | . | . | . | /
O=C1/C(=C/C2CC=CCC2)SC(=S)N1C1CCS(=O)(=O)C1 (stereo not drawn) | / | / | / | / | / | .
COc1cccc(CNc2ccc3c(c2)CCC3)c1OC | / | / | / | / | / | .
COc1ccc(NC(=O)CC(C)Cc2ccc(Cl)cc2)cc1 (stereo not drawn) | / | / | / | / | / | .
CC(C)c1ccc(N2C(=O)NC(=O)/C(=C/c3ccc([N+](=O)[O-])o3)C2=O)cc1 | / | / | / | / | / | 88
Cc1ccc(-c2c3c(nc4sc(C(N)=O)c(N)c24)CCC3)cc1 | . | . | . | . | . | /
O=C1NC(=S)N(c2ccccc2F)C(=O)/C1=C/c1ccc(OCc2cccc(C(=O)O)c2)cc1 | / | / | / | / | / | 102
N#Cc1ccc2c(c1)nc1c3cccc4cccc(c(=O)n21)c43 | / | / | / | / | / | 65
CCN(CC)c1ccc(/C=N/N2C(=O)c3ccccc3C2=O)cc1 | / | / | / | / | / | 102
CCN1CCN(Cc2ccc(NC(=O)Nc3cccs3)cc2)CC1 | . | . | . | 72[fluorescence artefact?] | . | .
Cc1cc(C)nc(NC2=NCCN2C(=O)Nc2ccc(Cl)c(Cl)c2)n1 | . | . | 970 | . | . | .
Cc1ccc2ccc(C3C(=O)c4ccccc4C3=O)nc2c1 | . | . | 395 | . | . | /
Cc1c(NC(=O)CCN2C(=O)/C(=C\c3cccs3)SC2=S)c(=O)n(-c2ccccc2)n1C | / | / | / | / | / | .
SMILES | Smad3 inh | ERa SRC1 inh | ERa SRC1 pot | ERb SRC1 inh | Calb biofilm kill | HePTP inh
Cc1cc(Cl)ccc1OCC(=O)Nc1ccc(C(N)=O)cc1 | / | / | / | / | / | .
O=C(/C=C/c1ccco1)Nc1ccccc1NC(=O)/C=C/c1ccco1 | / | / | / | / | / | .
CC(C)(C)c1ccc2c(c1[N+](=O)[O-])C(=O)c1ccccc1C2=O | / | / | / | / | / | .
COc1cc2c(cc1OC)-c1nnc(-c3ccc(Br)o3)n1C(C)(C)C2 | / | / | / | / | / | .
Cc1oc(NC(=O)CCCC(=O)O)c(C#N)c1C | / | / | / | / | / | .
CN(CC(=O)NCCN1CCN(Cc2ccccc2)CC1)S(=O)(=O)c1cccc2nsnc12 | . | . | 764[fluorescence artefact?] | . | . | .
CCN(CC)C(=O)c1c[nH]c2ccc(S(=O)(=O)Nc3cc(C)cc(C)c3)cc2c1=O | . | 56 | . | . | . | .

Source: PubChem
